From PubChem BioAssay AID1117362 (Southern Research Institute, 2015)
Screen size: about 3,600 compounds; about 100 (2.8%) were called active. These entries were drawn from the full list. A number with no mark means an inactive call.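 How the source made its calls: active means inhibition above 30% at one or more concentrations, seen consistently on every test date; inconclusive means results that disagree between repeat test dates; inactive means the rest.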

Test: GST-antibody interaction or FRET quenching – biochemical, TR-FRET, artefact control for Vif-APOBEC3G degradation inhibitor project, dose response (AID 1117362);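 further: biotinylated GST protein used in place of GST-Vif 1-94 and biotin-A3G peptide; detects fluorescence quenchers or blockers of GST binding to anti-GST antibody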
Conditions: TR-FRET counter screen, biotin-GST/anti-GST signal; series mostly up to 100 µM; inhibition: at the top concentration

| Structure (SMILES) | inhibition [%] |
| --- | --- |
| CC(=O)C1=C(C)NC(C)=C(C(C)=O)C1c1cccs1 | 0.1 |
| O=c1oc(/C=C/c2ccco2)nc2sc3c(c12)CCC3 | 1.89 |
| CC(C)(C)OC(=O)N(Cc1ccccc1)Cc1cccc(OCc2cccc(NC(=O)c3ccccc3)c2)c1 | 1.79 |
| CNc1ccccc(-c2ccc3cc4c(cc3n2)OCO4)c1=O | 6.22 |
| CN1CCc2nc3ccc(Cl)cc3c(-c3ccccc3Cl)c2C1 | 15.3 |
| COC(=O)c1ccc(COc2ccccc2/C=C(\C#N)C(=O)Nc2c(C)cc(C)cc2C)cc1 | -3.51 |
| CCC(=O)N1N=C(c2ccc(NS(C)(=O)=O)cc2)CC1c1ccc(C)cc1 (stereo not drawn) | 1.76 |
| c1cncc(-c2csc(NCc3ccco3)n2)c1 | 3.94 |
| O=S(=O)(Nc1nccs1)c1ccc(Nc2nnc(-c3ccccc3)c3ccccc23)cc1 | -2.36 |
| O=[N+]([O-])c1cc(CN2CCOCC2)c2cccnc2c1O | 17.9 |
| Cc1ccc(C)c(-n2c(Cc3cc(=O)[nH]c(=O)[nH]3)nnc2SC(C)C)c1 | 3.25 |
| Cc1ccc(CCC(=O)Nc2ccc(S(N)(=O)=O)cc2)o1 | 2.11 |
| CCNc1ccc(Br)cc(C(=O)/C=C/c2ccc3c(c2)OCO3)c1=O | -2.1 |
| CN(C)C(=O)c1nc2ccc(Cl)cn2c1CN1CCCC(OCc2ccccc2)C1 (stereo not drawn) | 5.59 |
| CCC(c1nnnn1Cc1ccco1)N(Cc1ccccc1OC)Cc1cc2cc(C)ccc2[nH]c1=O (stereo not drawn) | -4.56 |
| CCc1ccc2nc(N3CCN(C)CC3)c(C#N)cc2c1 | 4.9 |
| CCCCC(=O)NC(=S)Nc1cc(C(=O)O)ccc1Cl | 2.22 |
| C=C(C)C(=O)Nc1cccc(C2=NOC3(C2)C[C@@H](C(N)=O)N(C(=O)CC(c2ccccc2)c2ccccc2)C3)c1 (stereo partly drawn) | -2.21 |
| Cc1cc(C)nc(N/N=C/C2=C(N3CCOCC3)C(=C\c3ccc(Cl)cc3)/CC2)n1 | -0.34 |
| COc1ccccc1C1C=C(c2ccc(C)cc2)Nc2nnnn21 (stereo not drawn) | -0.76 |
| CC(=C/c1ccco1)/C=N/NC(=O)Cc1cccn1C | 1.17 |
| COc1cccc(CNC(=O)CCNS(=O)(=O)c2cccs2)c1 | 2.89 |
| C=CCn1c(COc2ccc(F)cc2)nnc1SCC(=O)NC(=O)NCc1ccco1 | 0.17 |

| Structure (SMILES) | inhibition [%] |
| --- | --- |
| O=C(O)Cc1ccc(N=Nc2c(O)c(C(=O)O)cc3ccccc23)cc1 | -2.75 |
| Cc1cc(C(=O)CSc2nnnn2C)c(C)n1CCc1ccc(Cl)cc1 | 5.37 |
| Cc1cccc(C)c1NC(=O)CSc1nnc(-c2ccco2)c(-c2ccco2)n1 | 4.93 |
| C=CCOC(=O)C1=C(C)NC(SCC(=O)Nc2ccccc2)=C(C#N)C1c1ccco1 (stereo not drawn) | -0.21 |
| CCOC(=O)C1CCCN(C(=O)c2ccc(CNc3c(N4CCC(C)CC4)c(=O)c3=O)cc2)C1 (stereo not drawn) | -4.81 |
| CCc1ccccc1NC(=O)c1cccc(NC(=O)/C=C/c2ccco2)c1 | -3.66 |
| CC1=C(C(=O)Nc2ccccc2F)C(c2ccsc2)C2=C(CC(c3ccccc3)CC2=O)N1 (stereo not drawn) | 4.39 |
| O=C(NCCc1c[nH]c2ccccc12)c1ccc(S(=O)(=O)NCc2ccco2)cc1 | -1.73 |
| O=C(c1ccco1)N1CCN(C(c2ccccn2)c2nnnn2C2CCCC2)CC1 (stereo not drawn) | 5.15 |
| CCOc1ccc(NCC2CCOC(C)(C)C2)cc1 (stereo not drawn) | 9.47 |
| CCOc1cccc(CNCCNC(=O)c2nonc2N)c1 | -2.13 |
| C/C(N)=C(/C#N)C(=O)CSc1nnc(NC(C)C)s1 | 18.7 |
| CCc1cc(=O)n2[nH]c(C)c(-c3ccccc3OC)c2n1 | -1.39 |
| c1cn2cc(CSC3CCCCC3)nc2s1 | 2.38 |
| O=C(O)C1Nc2c(C(=O)N3CCOCC3)cccc2C2C=CCC12 (stereo not drawn) | 0.78 |
| Cc1ccc(C(=O)Nc2ccc(O)c(C(=O)O)c2)o1 | 3.82 |
| COc1ccc(-c2ccc(C#N)c(SCC(=O)Nc3sc4c(c3C#N)CCC4)n2)cc1OC | 2.31 |
| O=C(CCCCCN1C(=O)CCC1=O)Nc1ccc(Cl)c(C(F)(F)F)c1 | 3.39 |
| Cc1cc(C(=O)COC(=O)c2cc(O)c3ccccc3c2O)c(C)n1CC1CCCO1 (stereo not drawn) | 6.11 |
| O=C(Cc1ccccc1)NC(Nc1ccccc1)C(Cl)(Cl)Cl (stereo not drawn) | -1.08 |
| CCOc1ccc(-n2c(Cc3cc(=O)[nH]c(=O)[nH]3)nnc2SCC(=O)NC2CCCC2)cc1 | 0.17 |
| Cc1ccccc1NC(=O)c1c(C)[nH]c(=S)c(C#N)c1-c1ccco1 | -2.56 |
| Cc1cc2ccccc2n1CCNC(=O)C1CCCCC1 | 22.4 |

| Structure (SMILES) | inhibition [%] |
| --- | --- |
| Cc1occc1-c1nnc(SCC(=O)N2CCN(c3ccccc3)CC2)n1C | 11.3 |
| Cn1cccc1C(=O)NC(=O)COC(=O)CC12CC3CC(CC(Br)(C3)C1)C2 | 4.29 |
| O=C(OC1CCCCC1)c1ccc2c(c1)C1C=CCC1C(C(=O)O)N2 (stereo not drawn) | 15.7 |
| CC(=O)Nc1ccc(NC(=O)C(C)OC(=O)CC23CC4CC(CC(Br)(C4)C2)C3)cc1 (stereo not drawn) | 2.41 |
| O=C(O)CCCCC1CCSS1 (stereo not drawn) | -2.13 |
| CCOc1ccc(Nc2nc3ccccc3n3nnnc23)cc1 | -1.63 |
| CC(=O)Nc1ccc(S(=O)(=O)NCCSCc2ccco2)cc1 | -6.34 |
| Oc1ccc2ccccc2c1C1Nc2cccc3cccc(c23)N1 | 1.78 |
| COc1ccccc1/C=C(/CC(=O)NCc1ccccc1)c1nc2ccccc2s1 | 0.36 |
| N#C/C(=C\c1ccc([N+](=O)[O-])o1)C(=O)Nc1ccc(F)cc1 | -4.89 |
| CCn1c(SCC(=O)Nc2cc(C)on2)nnc1-c1cccnc1 | 15 |
| CCN1CCN(C2=NC(=O)/C(=C/c3ccc(C)o3)S2)CC1 | 8.23 |
| O=C(NCc1ccccn1)c1coc(=O)c(Br)c1 | -1.46 |
| O=C1CC(Nc2ccc(N3CCOCC3)cc2)C(=O)N1c1ccccc1F (stereo not drawn) | 4.96 |
| Cc1ccc(NC(=O)CN(C)C(=O)c2cccc(-n3cccc3)c2)cc1 | 1.89 |
| O=C(Nc1ccccc1N1CCCC1)c1ccc(Br)o1 | 5.44 |
| O=C(Nc1ccccc1)C1=C(O)CC(c2ccco2)CC1=Nc1ccccc1 (stereo not drawn) | -0.44 |
| CC(C)CC(=O)Nc1nnc(-c2ccco2)s1 | 0.89 |
| Cc1oc(-c2ccc(Cl)cc2)cc1-c1nn2c(-c3ccoc3C)nnc2s1 | 11.2 |
| O=C1NC(=S)N/C1=C/c1ccc(-c2c(Br)cc([N+](=O)[O-])cc2Br)o1 | 11.7 |
| O=C(NC1CCCC1)C(c1ccco1)N(Cc1ccccc1)C(=O)c1csnn1 (stereo not drawn) | -2.57 |
| COC(=O)c1ccc(C)c(NC(=O)CCSc2ccccc2)c1 | 4.21 |
